Assay results taken from PubChem BioAssay (NCATS).
Inconclusive results are not listed. Active and inactive are the calls of the source. Unless noted, calls follow the shape of the dose curve; as a rule, active = well fitted curve in the direction sought with a large enough effect; inconclusive = small, poorly fitted or top-dose-only effect, or another doubt; inactive = no such curve, though single readings can be large; an effect the other way counts as inactive or inconclusive.

Legend:
[1] = qHTS for differential inhibitors of proliferation of Plasmodium falciparum line HB3 (AID 1886); conditions: Potency: Plasmodium falciparum HB3 proliferation inhibition;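 also: parasites grown with compound for 72 h before SYBR Green readout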; also: potency is read from the fitted curve at half-maximal effect
[2] = target: Ferritin light chain (Equus caballus) (UniProt P02791); test: qHTS Validation Assay for Identification of Novel General Anesthetics (AID 2323); also: series mostly up to about 77 µM
Chain of Ferritin light chain (Equus caballus) (P02791 2-175 limits assumed): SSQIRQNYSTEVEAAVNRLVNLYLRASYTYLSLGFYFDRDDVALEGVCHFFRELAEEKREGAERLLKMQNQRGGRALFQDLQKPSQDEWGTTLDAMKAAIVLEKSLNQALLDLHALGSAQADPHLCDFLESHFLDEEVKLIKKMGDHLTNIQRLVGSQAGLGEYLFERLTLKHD
Summary of the method: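 Competitive displacement of the profluorescent anesthetic 1-AMA (50% saturated, PBS) from 10 uM apoferritin, 10 min, room temperature. Activity is normalized 380/535 nm fluorescence; concentration-response fitted with a four-parameter Hill equation.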

[3] = target: ATP-dependent DNA helicase Q1 (Homo sapiens) (UniProt P46063); test: qHTS Validation Assay for Inhibitors of RecQ-Like Dna Helicase 1 (RECQ1) (AID 2353)
Chain of ATP-dependent DNA helicase Q1 (Homo sapiens) (P46063 whole entry, looked up): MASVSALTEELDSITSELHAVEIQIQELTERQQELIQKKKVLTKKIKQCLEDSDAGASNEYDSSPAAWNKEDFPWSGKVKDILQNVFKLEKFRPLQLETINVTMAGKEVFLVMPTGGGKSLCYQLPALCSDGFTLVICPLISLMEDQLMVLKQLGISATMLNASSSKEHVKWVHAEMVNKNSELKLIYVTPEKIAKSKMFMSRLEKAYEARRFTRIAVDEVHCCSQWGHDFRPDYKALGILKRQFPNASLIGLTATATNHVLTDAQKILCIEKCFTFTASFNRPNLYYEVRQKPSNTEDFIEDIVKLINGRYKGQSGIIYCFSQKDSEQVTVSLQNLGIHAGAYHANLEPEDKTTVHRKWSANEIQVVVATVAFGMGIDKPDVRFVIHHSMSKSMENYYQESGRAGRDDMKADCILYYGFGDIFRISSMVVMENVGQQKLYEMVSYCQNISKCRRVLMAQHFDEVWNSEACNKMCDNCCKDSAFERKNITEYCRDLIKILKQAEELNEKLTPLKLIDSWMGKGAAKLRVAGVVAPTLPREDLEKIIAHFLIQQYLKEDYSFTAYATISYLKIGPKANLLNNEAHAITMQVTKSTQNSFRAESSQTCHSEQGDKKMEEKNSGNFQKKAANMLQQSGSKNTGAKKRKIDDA
Summary of the method: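 50 nM RECQ1T1 preincubated 15 min with compound in Tris pH 8.0 buffer with MgCl2, DTT, Tween-20 and 2.5 ug/ml poly(dI-dC); started with 200 nM TAMRA/BHQ-2 forked duplex and 2 mM ATP. Unwinding read as fluorescence (525/598 nm), two reads 2 h apart.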

[4] = High Content Imaging Cell-Based qHTS for Inhibitors of the mTORC1 Signaling Pathway in MEF (Tsc2-/-, p53-/-) Cells (AID 2666);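 also: percent of cells scored positive for phospho-rpS6 Ser235/236 immunostaining by imaging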
Summary of the method: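 Cells were plated, dosed with compound after 24 hrs, and incubated another 24 hrs at 37 degree Celsius. Fixed cells were immunostained for phospho-rpS6 Ser235/236 and counterstained, and the normalized signal was scored as % active cells against rapamycin and DMSO controls.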

[5] = target: Ubiquitin carboxyl-terminal hydrolase 2 (Homo sapiens) (UniProt O75604); test: qHTS Validation Assay for Inhibitors of Ubiquitin-specific Protease USP2a Using CHOP2 as the Reporter (AID 463106)
Chain of Ubiquitin carboxyl-terminal hydrolase 2 (Homo sapiens) (O75604 whole entry, looked up): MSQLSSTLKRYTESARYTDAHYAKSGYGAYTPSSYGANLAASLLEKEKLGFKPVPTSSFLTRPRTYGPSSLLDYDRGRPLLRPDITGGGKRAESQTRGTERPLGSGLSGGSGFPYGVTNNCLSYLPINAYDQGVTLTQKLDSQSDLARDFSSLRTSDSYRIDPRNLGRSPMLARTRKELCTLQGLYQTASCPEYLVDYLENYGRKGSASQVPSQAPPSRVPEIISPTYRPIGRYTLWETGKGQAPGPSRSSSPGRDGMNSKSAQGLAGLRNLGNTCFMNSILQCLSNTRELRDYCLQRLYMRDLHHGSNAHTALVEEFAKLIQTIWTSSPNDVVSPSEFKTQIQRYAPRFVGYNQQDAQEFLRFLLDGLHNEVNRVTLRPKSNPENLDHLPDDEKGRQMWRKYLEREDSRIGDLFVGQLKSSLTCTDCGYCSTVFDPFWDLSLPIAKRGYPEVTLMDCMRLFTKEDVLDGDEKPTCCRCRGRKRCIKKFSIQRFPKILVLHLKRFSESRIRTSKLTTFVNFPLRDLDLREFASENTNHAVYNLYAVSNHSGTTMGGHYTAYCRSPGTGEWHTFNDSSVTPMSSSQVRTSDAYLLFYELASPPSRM
Summary of the method: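 10nM USP2 core + cpd, 30min RT; add 25nM Ub-CHOP2/25nM substrate; 60min RT; FI 485/531nm. Buffer Tris pH 8.0, CaCl2, BME, CHAPS. Norm. to NEM = 100% inhibition; time-zero read flags fluorescent artifacts.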

[6] = target: DNA polymerase III PolC-type (Bacillus subtilis (strain 168)) (UniProt P13267); test: qHTS Validation Assay for the Inhibitors of DNA Replication in Gram-Positive Bacteria (AID 485295);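 also: reconstituted holoenzyme with PolC plus beta clamp SSB and primase; PicoGreen fluorescence of double-stranded DNA made on primed circular M13 template; series mostly up to about 57 µM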
Summary of the method: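 Double-stranded DNA product detected by PicoGreen fluorescence after EDTA quench. Compound incubated with B. subtilis holoenzyme (PolC, beta subunit, SSB, primase) before substrate addition; primed replication of M13Gori with dNTPs and NTPs at room temperature; DMSO defines 0% inhibition.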

[7] = target: Tumor susceptibility gene 101 protein (Homo sapiens) (UniProt Q99816); test: qHTS Validation Assay for Iinhibitors of HIV-1 Budding by Blocking the Interaction of PTAP/TSG101 (AID 485342; calls by dose curve)
Chain of Tumor susceptibility gene 101 protein (Homo sapiens) (Q99816 whole entry, looked up, the tested form may be a part): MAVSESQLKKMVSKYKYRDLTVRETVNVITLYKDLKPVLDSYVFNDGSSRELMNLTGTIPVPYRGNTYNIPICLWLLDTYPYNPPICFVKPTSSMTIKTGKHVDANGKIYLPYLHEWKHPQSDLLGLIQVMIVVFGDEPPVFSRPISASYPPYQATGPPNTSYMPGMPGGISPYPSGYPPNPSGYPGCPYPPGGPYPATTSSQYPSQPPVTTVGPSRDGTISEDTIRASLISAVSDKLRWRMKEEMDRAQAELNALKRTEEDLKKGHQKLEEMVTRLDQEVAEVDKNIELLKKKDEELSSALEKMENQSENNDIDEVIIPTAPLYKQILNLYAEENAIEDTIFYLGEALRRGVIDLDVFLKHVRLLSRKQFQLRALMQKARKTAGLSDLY
Summary of the method: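 Fluorescence polarization of 50 nM FITC-PTAP peptide bound to 10 uM Tsg101 binding domain was read after 20 min room-temperature incubation with compounds, in 10 mM HEPES pH 7.5, 0.15 M NaCl, 0.01% Tween 20.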

[8] = qHTS Validation Assay to Find Inhibitors of Chronic Active B-Cell Receptor Signaling (AID 485345; active = well fitted curve in the direction sought with a large enough effect in the main read-out, with a control signal flat, not every such curve was filed as active; also: potency is read from the fitted curve at half-maximal effect)
Summary of the method: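 Read-out: ratio of filter-corrected green (IkappaBalpha fusion) to red (native) luciferase signal in doxycycline-induced TMD8 cells after 4 h at 37C. Titration spanned 46 uM–3 nM; Data were normalised to basal cells and 10 uM MG-132 wells.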

[9] = target: Beta-2 adrenergic receptor (Homo sapiens) (UniProt P07550); test: qHTS validation assay of beta-arrestin-biased ligands of beta2-adrenergic receptor (AID 485366)
Chain of Beta-2 adrenergic receptor (Homo sapiens) (P07550 whole entry, looked up): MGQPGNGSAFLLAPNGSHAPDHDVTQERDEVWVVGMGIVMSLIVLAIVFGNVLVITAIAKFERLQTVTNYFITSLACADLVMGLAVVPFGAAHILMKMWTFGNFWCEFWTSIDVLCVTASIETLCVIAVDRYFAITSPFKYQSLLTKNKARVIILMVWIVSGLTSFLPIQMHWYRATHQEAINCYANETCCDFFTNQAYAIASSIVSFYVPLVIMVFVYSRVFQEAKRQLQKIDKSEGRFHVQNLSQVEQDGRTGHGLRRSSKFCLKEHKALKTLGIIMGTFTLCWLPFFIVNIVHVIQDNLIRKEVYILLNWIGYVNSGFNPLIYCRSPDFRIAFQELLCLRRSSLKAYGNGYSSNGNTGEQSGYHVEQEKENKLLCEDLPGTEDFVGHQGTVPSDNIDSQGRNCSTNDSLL
Summary of the method: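 Tango cells (recombinant beta2-AR with recombinant beta-arrestin; recruitment releases tTA driving luciferase) were treated with compounds titrated up to 46 microM for 18 hr at 37 degrees C. Luminescence gave %Activity, and concentration-response curves were curve-classified.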

[10] = target: Thioredoxin reductase 1, cytoplasmic (Rattus norvegicus) (UniProt O89049); test: qHTS Assay for Substrates of Mammalian Selenoprotein Thioredoxin Reductase 1 (TrxR1) (AID 488772);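 also: NADPH fluorescence in the first read after selenite addition and not the 8 min delta; series mostly up to about 57 µM; a drop in NADPH fluorescence below the no-compound background marks a TrxR1 substrate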
Chain of Thioredoxin reductase 1, cytoplasmic (Rattus norvegicus) (O89049 whole entry, looked up): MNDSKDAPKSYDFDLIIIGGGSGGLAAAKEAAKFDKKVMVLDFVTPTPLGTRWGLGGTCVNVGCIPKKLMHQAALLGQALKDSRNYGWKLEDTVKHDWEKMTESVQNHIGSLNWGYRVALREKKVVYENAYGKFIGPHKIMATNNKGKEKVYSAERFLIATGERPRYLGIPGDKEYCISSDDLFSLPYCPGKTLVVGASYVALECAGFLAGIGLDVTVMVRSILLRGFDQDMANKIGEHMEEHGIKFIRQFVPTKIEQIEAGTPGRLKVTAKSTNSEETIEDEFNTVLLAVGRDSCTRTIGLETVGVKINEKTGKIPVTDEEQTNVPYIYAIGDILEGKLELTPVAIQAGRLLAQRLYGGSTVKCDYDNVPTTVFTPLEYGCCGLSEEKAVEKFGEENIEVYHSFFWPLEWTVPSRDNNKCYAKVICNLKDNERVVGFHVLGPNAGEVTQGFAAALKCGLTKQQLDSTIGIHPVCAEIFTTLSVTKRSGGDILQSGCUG
Summary of the method: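 Quantitative HTS in Tris-HCl buffer at pH 7.5 with EDTA and Tween-20, using rat TrxR1, 400 uM NADPH and 400 uM selenite (final). A fall in initial NADPH fluorescence relative to background marked substrate behaviour.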

[11] = High Content Imaging Cell-Based qHTS for Inhibitors of the mTORC1 Signaling Pathway in MEF Cells (AID 2667); also: potency is read from the fitted curve at half-maximal effect
Summary of the method: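 Immunofluorescence for rpS6 phosphorylation in MEFs of Tsc2-/-, p53-/- background rescued with WT Tsc2. Compound exposure lasted 24 hrs. Inhibition was scored against rapamycin-treated control wells.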

[12] = Cytometry Cell-Based qHTS for Inhibitors of the mTORC1 Signaling Pathway in MEF cells (AID 2668);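 also: Tsc2-/- p53-/- mouse embryonic fibroblasts stably re-expressing wild-type Tsc2; percent cells positive for phospho-rpS6 Ser235/236 relative to propidium iodide stain; series mostly up to about 38 µM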
Summary of the method: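 Phospho-rpS6 (Ser235/236) immunofluorescence over PI signal, scored as % positive cells using thresholds from 7.5 nM rapamycin and DMSO wells, after 24 h compound exposure of WT-Tsc2-rescued Tsc2-/-, p53-/- MEFs. PI cell count recorded for viability.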

[13] = Validation screen for small molecules that induce DNA re-replication in MCF 10A normal breast cells (AID 463097); also: nearly all actives have a fitted effect of over 60% in size; also: potency is read from the fitted curve at half-maximal effect
Summary of the method: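 Read-out is Hoechst total nuclear intensity by fluorescence scanning imager, flagging increased high-DNA-content nuclei. Compounds were incubated with MCF 10A cells for 48 hr (37 C, 5% CO2) before 40 min staining.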

[14] = target: ATP-dependent 6-phosphofructokinase (Trypanosoma brucei brucei) (UniProt O15648); test: qHTS Validation Assay to Find Inhibitors of T. brucei phosphofructokinase (AID 485368); conditions: outcome: dose series up to 57.5 µM
Chain of ATP-dependent 6-phosphofructokinase (Trypanosoma brucei brucei) (O15648 whole entry, looked up): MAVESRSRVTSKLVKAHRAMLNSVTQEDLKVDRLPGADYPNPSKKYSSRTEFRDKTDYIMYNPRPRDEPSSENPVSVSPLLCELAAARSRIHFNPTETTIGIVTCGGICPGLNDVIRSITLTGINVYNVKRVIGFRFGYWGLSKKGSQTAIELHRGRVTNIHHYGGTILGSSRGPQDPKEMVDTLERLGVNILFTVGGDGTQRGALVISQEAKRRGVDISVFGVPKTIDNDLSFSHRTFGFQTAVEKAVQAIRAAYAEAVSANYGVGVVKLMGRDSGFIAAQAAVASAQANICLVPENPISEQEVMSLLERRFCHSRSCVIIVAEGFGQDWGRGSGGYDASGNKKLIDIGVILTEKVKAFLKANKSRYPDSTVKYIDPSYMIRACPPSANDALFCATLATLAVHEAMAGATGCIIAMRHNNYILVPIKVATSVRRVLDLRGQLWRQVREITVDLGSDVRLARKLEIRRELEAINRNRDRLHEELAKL
Summary of the method: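 Compounds (up to 57 uM, titration series) were pinned into substrate buffer, then 1.25 nM PFK added; after 45 min at room temperature, ADP product was quantified by ADP-Glo luminescence and concentration-response curves fitted.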

[15] = Quantitative high throughput screen for delayed death inhibitors of the malarial parasite plastid, 96 hour incubation (AID 488745); also: nearly all actives have a fitted effect of over 70% in size; also: potency is read from the fitted curve at half-maximal effect
Summary of the method: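 Growth of reporter-bearing P. falciparum in red cells is measured after 96 h with compound, covering two erythrocytic cycles. Luminescence from the integrated luciferase serves as the growth signal.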

[16] = Quantitative high throughput screen for delayed death inhibitors of the malarial parasite plastid, 48 hour incubation (AID 488752); also: nearly all actives have a fitted effect of over 65% in size; also: potency is read from the fitted curve at half-maximal effect
Summary of the method: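 One parasite generation (48 h, 37 C, 5% CO2) of luciferase-reporter P. falciparum in erythrocytes is run with test compound; decreased luminescence indicates inhibited growth.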

[17] = Cytometric Cell-Based qHTS for Inhibitors of the mTORC1 Signaling Pathway in MEF (Tsc2-/-, p53-/-) Cells (AID 2660);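 also: Tsc2 and p53 null MEFs carrying empty vector with compound for 24 h; percent of cells above a phospho-rpS6 to PI ratio cutoff in each well; series mostly up to about 38 µM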
Summary of the method: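 Readout: Alexa-488 phospho-rpS6 (Ser235/236) intensity divided by PI intensity, thresholded against 7.5 nM rapamycin wells and reported as % positive cells. PI cell count served as the viability measure. Compound exposure was 24 hrs at 37 degree Celsius.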

[18] = target: RecQ-like DNA helicase BLM (Homo sapiens) (UniProt P54132); test: qHTS Validation Assay for Inhibitors of Bloom's syndrome helicase (BLM) (AID 2364)
Chain of RecQ-like DNA helicase BLM (Homo sapiens) (P54132 whole entry, looked up): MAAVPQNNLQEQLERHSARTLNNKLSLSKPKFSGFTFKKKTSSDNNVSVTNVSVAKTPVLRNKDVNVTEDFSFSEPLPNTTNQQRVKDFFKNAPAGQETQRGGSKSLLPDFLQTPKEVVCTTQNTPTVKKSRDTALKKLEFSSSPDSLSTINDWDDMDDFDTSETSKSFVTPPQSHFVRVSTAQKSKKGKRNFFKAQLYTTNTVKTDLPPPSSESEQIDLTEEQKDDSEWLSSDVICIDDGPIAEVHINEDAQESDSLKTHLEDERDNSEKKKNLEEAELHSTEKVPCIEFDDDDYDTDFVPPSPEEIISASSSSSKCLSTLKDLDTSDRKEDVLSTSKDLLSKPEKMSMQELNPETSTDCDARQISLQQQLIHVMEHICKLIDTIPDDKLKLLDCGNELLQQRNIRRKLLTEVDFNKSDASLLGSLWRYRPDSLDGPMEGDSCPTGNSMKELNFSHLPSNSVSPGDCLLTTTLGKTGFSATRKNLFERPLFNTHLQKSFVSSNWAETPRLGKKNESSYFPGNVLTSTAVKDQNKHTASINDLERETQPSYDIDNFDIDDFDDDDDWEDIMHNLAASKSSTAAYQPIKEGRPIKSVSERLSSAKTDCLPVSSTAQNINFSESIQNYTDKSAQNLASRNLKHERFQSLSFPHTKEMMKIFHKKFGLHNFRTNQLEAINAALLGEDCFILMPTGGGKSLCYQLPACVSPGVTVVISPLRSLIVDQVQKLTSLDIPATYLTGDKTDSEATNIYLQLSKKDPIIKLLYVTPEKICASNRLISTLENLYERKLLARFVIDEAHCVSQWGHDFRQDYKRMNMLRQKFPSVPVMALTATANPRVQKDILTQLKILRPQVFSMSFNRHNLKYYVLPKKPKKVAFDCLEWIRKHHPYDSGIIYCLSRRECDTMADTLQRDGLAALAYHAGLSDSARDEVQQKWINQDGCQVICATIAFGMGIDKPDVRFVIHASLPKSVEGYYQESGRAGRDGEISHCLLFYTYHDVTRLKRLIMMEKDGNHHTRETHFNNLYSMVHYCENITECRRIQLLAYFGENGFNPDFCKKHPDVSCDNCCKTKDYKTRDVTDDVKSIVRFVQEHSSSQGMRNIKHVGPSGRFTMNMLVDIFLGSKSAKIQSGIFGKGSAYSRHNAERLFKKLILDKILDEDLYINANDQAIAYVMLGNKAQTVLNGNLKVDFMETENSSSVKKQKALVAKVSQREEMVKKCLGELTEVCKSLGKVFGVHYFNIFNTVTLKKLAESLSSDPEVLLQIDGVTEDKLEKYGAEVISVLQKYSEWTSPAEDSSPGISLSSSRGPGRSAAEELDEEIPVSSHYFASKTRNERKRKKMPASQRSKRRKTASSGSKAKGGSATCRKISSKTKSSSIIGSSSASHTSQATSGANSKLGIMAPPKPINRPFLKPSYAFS
Summary of the method: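 Forked 20-bp duplex substrate (200 nM, TAMRA/BHQ-2) plus 2 mM ATP added after 15 min compound preincubation with 50 nM enzyme, pH 8.0, poly(dI-dC) 2.5 ug/ml. Strand separation followed by fluorescence (525/598 nm) over 2 h, normalized to enzyme-free and DMSO controls.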

[19] = qHTS Assay for Modulators of Human Peripheral Myelin Protein 22 (PMP22) Expression/Activity (AID 1967; active = well fitted curve in the direction sought with a large enough effect in the signal ratio; the % refers to the signal ratio)
Summary of the method: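 Readout is the corrected green/red luminescence ratio after 24 h compound exposure, normalised to untreated cells (0%). Engineered MSC80 mouse Schwann cells express green luciferase from the mouse Pmp22 promoter and red luciferase from EF-alpha as internal control.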

[20] = qHTS Assay for Identification of Small Molecule Inducers of Hypoxia Response (AID 2120; active = well fitted curve in the direction sought with a large enough effect in the signal ratio, with a control signal flat, not every such curve was filed as active; the % refers to the signal ratio)
Summary of the method: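 Induction of beta-lactamase reporter activity was measured in CellSensor HRE-bla ME-180 cells after 17 h compound treatment at 37 degrees C, using CCF4 substrate and the 460nm/530nm emission ratio to derive AC50 values.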

Measured: Potency

CN(C)CCCN1c2ccccc2Sc2ccc(C(F)(F)F)cc21
active: [1] 10 µM
inactive: [2] | [3] | [4] | [5] | [6] | [7] | [8] | [9] | [10]

Cc1ccc(Cl)c(Nc2ccccc2C(=O)O)c1Cl
active: [13] 14.1 µM
not listed: [4] | [8] | [17] | [18] | [19] | [20]
inactive: all other assays above

CCCCNc1ccc(C(=O)OCCN(C)C)cc1
not listed: [4] | [13] | [15] | [18] | [19] | [20]
inactive: all other assays above

COCCOC(=O)C1=C(C)NC(C)=C(C(=O)OC(C)C)C1c1cccc([N+](=O)[O-])c1 (configuration not stated)
inactive: [3] | [17] | [4] | [11] | [12] | [5] | [6] | [9]
active: [1] 8.91 µM | [8] 9.2 µM

CN(C)CC/C=C1\c2ccccc2COc2ccccc21
not listed: [1] | [13] | [14] | [19] | [20]
inactive: all other assays above

COc1ccc(CN(CCN(C)C)c2ccccn2)cc1
not listed: [4] | [14] | [17] | [18] | [19] | [20]
inactive: all other assays above

CC1=C(C)C(=O)C(CCCCC#CCCCC#CCO)=C(C)C1=O
active: [1] 8.91 µM | [8] 16.4 µM | [15] 10.4 µM | [16] 8.28 µM
inactive: [3] | [5] | [6] | [9] | [10]

O=C(CCNNC(=O)c1ccncc1)NCc1ccccc1
not listed: [1] | [13] | [17] | [20]
inactive: all other assays above

OC(CCN1CCCCC1)(c1ccccc1)C1CCCCC1 (configuration not stated)
inactive: [2] | [3] | [17] | [11] | [12] | [13] | [5] | [6] | [9] | [10]
active: [1] 11.2 µM

CC(=O)Nc1nnc(S(N)(=O)=O)s1
not listed: [4] | [9] | [14] | [17] | [18] | [19] | [20]
inactive: all other assays above

COCC(=O)O[C@]1(CCN(C)CCCc2nc3ccccc3[nH]2)CCc2cc(F)ccc2[C@@H]1C(C)C
active: [1] 5.01 µM | [11] 10.4 µM | [16] 5.86 µM
inactive: [3] | [18] | [5] | [6] | [7] | [9] | [14] | [10]

CCOC(=O)C1=C(C)NC(C)=C(C(=O)OC)C1c1cccc([N+](=O)[O-])c1 (configuration not stated)
inactive: [3] | [17] | [5] | [6] | [7] | [9] | [10]
active: [1] 11.2 µM | [8] 9.2 µM

O=C(O)CN(CCOCCOCCN(CC(=O)O)CC(=O)O)CC(=O)O
not listed: [17] | [18] | [19] | [20]
inactive: all other assays above

O=C1NCN(c2ccccc2)C12CCN(CCCC(c1ccc(F)cc1)c1ccc(F)cc1)CC2
active: [1] 7.08 µM
inactive: [2] | [3] | [5] | [6] | [7] | [9]

CN1CCN(C2=Nc3ccccc3Oc3ccc(Cl)cc32)CC1
active: [1] 10 µM
inactive: [3] | [4] | [11] | [12] | [5] | [6] | [7] | [8] | [9] | [10]

Cc1nc2c([nH]1)c(=O)n(C)c(=O)n2Cc1ccco1
not listed: [4] | [17] | [18] | [19] | [20]
inactive: all other assays above

COc1cc2c(cc1OC)-c1cc(=Nc3c(C)cc(C)cc3C)n(C)c(=O)n1CC2
active: [1] 3.55 µM | [15] 3.7 µM | [16] 2.62 µM
inactive: [3] | [17] | [11] | [12] | [5] | [6] | [7] | [9] | [10]

CCOC(=O)C1=C(C)NC(C)=C(C(=O)OC)C1c1cccc(Cl)c1Cl (configuration not stated)
active: [1] 12.6 µM | [16] 11.7 µM
inactive: [3] | [17] | [11] | [6] | [7] | [9] | [10]

CCCCOCCOCCOCc1cc2c(cc1CCC)OCO2
inactive: [20]
